Screening results: PubChem, several laboratories
The entries come from a sample that favours hits as a whole.
ALR H2O2 inh: blocks human ALR sulfhydryl oxidase activity; actives 3.8% (n = 290,000); purified ALR, DTT oxidation, H2O2 HRP-luminol luminescence; inhibition, % (test concentration not listed); P55789;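 active = mean replicate inhibition above about 79%, with every replicate also reaching it, limit read from the data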
HDAC3 inh: blocks human histone deacetylase 3; recombinant HDAC3, fluorogenic peptide/trypsin coupled, fluorescence; inhibition, % at 8.3 µM; actives 0.15% (n = 320,000); AID 2718; in the data active = inhibition above about 26%, passing the limit was not always enough
GC-B act: GC-B (human) receptor activation. actives 0.11% (n = 370,000). activation, % at 10 µM. AID 1920062. HEK293-GC-B cells, CNP EC30, cGMP TR-FRET; 0% at EC30 CNP, 100% saturating CNP;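 active = activation at 10 µM reaching about 35% in either raw or pattern-adjusted values, limit read from the data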
Target sequence (P20594 whole entry, looked up): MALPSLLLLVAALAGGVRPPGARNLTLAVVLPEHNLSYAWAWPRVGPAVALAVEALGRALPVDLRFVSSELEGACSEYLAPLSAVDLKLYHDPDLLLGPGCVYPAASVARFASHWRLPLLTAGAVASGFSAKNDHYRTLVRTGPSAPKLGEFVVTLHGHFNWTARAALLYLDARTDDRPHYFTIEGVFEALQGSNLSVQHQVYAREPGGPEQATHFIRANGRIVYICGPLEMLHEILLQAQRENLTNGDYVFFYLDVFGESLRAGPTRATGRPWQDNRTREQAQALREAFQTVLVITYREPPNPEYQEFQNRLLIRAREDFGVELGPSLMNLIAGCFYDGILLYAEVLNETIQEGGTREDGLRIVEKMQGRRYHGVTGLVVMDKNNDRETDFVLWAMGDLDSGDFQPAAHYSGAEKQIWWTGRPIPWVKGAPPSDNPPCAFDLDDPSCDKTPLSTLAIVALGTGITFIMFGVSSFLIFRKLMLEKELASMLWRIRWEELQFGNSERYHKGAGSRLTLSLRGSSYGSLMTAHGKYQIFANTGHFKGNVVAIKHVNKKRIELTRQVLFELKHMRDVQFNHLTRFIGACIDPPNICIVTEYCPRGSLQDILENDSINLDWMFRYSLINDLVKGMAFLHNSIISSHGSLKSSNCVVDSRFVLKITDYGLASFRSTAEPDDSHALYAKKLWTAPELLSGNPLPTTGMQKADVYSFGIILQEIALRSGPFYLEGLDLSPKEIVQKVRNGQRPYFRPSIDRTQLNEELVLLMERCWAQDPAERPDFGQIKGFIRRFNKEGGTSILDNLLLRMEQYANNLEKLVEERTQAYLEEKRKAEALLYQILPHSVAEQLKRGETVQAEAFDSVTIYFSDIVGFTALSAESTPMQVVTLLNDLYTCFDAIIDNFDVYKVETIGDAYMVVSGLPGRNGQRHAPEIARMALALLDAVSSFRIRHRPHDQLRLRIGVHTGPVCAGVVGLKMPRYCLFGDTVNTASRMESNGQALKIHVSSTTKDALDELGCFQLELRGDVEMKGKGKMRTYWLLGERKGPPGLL
NPR1 activator: GC-A (human) enzyme activation; P16066; HEK293 GC-A cells, cGMP TR-FRET, EC30 ANP; 0% at EC30 ANP, 100% saturating ANP; activation, % at 10 µM; actives 0.14% (n = 370,000); AID 1671463; in the data active = activation above about 40%
* hit, by the source's call; ? = inconclusive; · = not tested or not shown.

SMILES	ALR H2O2 inh	HDAC3 inh	GC-B act	NPR1 activator
Cc1ccc(N2C(=O)CS/C2=N\C(=S)Nc2ccccc2)cc1	90*	-2	0	0
Cc1cccc(NC(=O)CSc2nccn2Cc2ccco2)c1	?	1	-15	-12
CCOc1cc(/C=N/NC(=O)CCCC(=O)NC2CCCCC2)ccc1O	99*	4	-2	0
COc1ccc(-n2nnnc2C(CCc2ccccc2)N2CCN(C/C=C/c3ccccc3)CC2)cc1 (stereo not given)	·	·	-1	-6
Cc1ccc(Nc2nc(Cl)nc(N(C)C#N)n2)cc1	97*	10	24	30
C=CCc1cc(/C=N/n2cnnc2)cc(OCC)c1O	48	7	-7	0
COc1ccc(S(=O)(=O)CCC(=O)NCc2ccc(C)o2)cc1	86*	-1	-6	-4
CC(C)CN1C(=O)C[C@]2(C(=O)N(C)c3ccc(NS(=O)(=O)C4CCCCC4)cc32)C1c1ccccc1 (stereo not given in full)	·	·	-4	0
CCCn1c(NCc2c[nH]c3ccccc23)nc2ccccc21	·	2	-16	-16
Cc1cccc(-c2nc(CS(=O)CC(=O)NCCc3ccc(Cl)cc3)c(C)o2)c1 (stereo not given)	91*	-2	-3	3
COc1cc(/C=N/NC(=O)c2nc(C)cc(C)n2)ccc1O	99*	-3	0	-9
COC(=O)CSc1nc(N2CCOCC2)c2c(c1C#N)CC(C)(C)N(C)C2	95*	-5	-4	5
CCCn1c(NCc2cccc(OC)c2O)nc2ccccc21	94*	6	-8	-11
Cc1cc(C)c(C(=O)NC2CC(C)(C)Cc3c2cnn3-c2ccccc2)o1 (stereo not given)	87*	0	-7	-7
Nc1ccccc1Nc1ccc([N+](=O)[O-])cc1[N+](=O)[O-]	·	4	2	-1
O=S(=O)(Nc1ccc(N2CCCCC2)cc1)c1ccc(F)c(F)c1	99*	-4	-9	2
COc1cc(/C=N\NC(=O)c2ccc(-c3ccccc3)cc2)cc(OC)c1O	96*	0	-5	5
Nc1c(Cl)ncnc1N/N=C/c1cccc(O)c1	97*	3	-3	0
COC(=O)[C@]1(Cc2ccccc2)NC=C(C(=O)c2ccccc2)[C@@H]1c1cccs1	·	·	-10	-3
Cc1nc2ccccc2n1CCc1nc2c3ccccc3nc(=S)n2[nH]1	92*	-6	-5	0
Cc1cc(C)n(CCCNC(=O)c2ccc(C)c(S(=O)(=O)N3CCOCC3)c2)n1	·	0	-2	2
O=C(Nc1cccc(F)c1)N1CCCC(CNS(=O)(=O)Cc2ccccc2)C1 (stereo not given)	4	0	-2	2
Cc1ccc2c(c1)[nH]c1c(N3CCN(Cc4ccccc4)CC3)ncnc12	98*	-8	2	4
CCOc1ccc(-n2c(COc3ccc(Cl)cc3)nnc2SCC(=O)Nc2ccc(OCc3ccccc3)cc2)cc1	·	·	1	0
CCOc1cc(S(=O)(=O)NC2CCCC2)ccc1Cl	0	7	1	-1
SMILES	ALR H2O2 inh	HDAC3 inh	GC-B act	NPR1 activator
COc1cc(/C=N/Nc2ncc(C(F)(F)F)cc2Cl)cc(OC)c1OC	-9	5	-3	-4
Cc1ccn2cc(-c3cccc(NS(C)(=O)=O)c3)nc2c1	97*	-20	0	2
COc1ccc(CN2C(=O)c3ccnn3CC2(C)c2nnnn2-c2c(C)cccc2C)cc1 (stereo not given)	·	·	0	2
CC(=O)N1CCN=C1SCc1cccc(C)c1	96*	2	5	4
CC(C)(C)n1nnnc1C(c1ccccc1)N1CCN(c2ccccc2)CC1 (stereo not given)	·	·	-5	-7
COc1ccc(CCNC(=O)CCCN2C(=O)C(c3ccccc3)Oc3cccnc32)cc1OC (stereo not given)	-5	0	-6	-1
CCCCCCCCN1C(=O)[C@H](CC(=O)N2CCN(C(=O)c3ccco3)CC2)C[C@@]2(C(=O)OC)CC(C)(C)CC=C12	·	·	7	5
c1c2c(cc3sc(N4CCCCC4)nc13)OCO2	99*	1	·	·
CCN(Cc1ccccc1)c1ccc(/C=N/N=C(N)N)cc1	99*	0	-9	-13
Cc1nn(CCc2n[nH]c(=S)n2-c2ccc(F)c(Cl)c2)c(C)c1[N+](=O)[O-]	92*	-2	1	2
CC1CN(C(=O)N2c3ccccc3Sc3ccccc32)CC(C)O1 (stereo not given)	99*	-2	-8	-18
c1ccc(-c2cccc(CNc3nc(-c4ccccn4)nnc3-c3ccccc3)c2)cc1	·	·	1	-2
CC(/C=C1\SC(=S)N(CCCC(=O)Nc2ccc(C(=O)O)c(O)c2)C1=O)=C\c1ccccc1	97*	7	·	·
COc1ccc(Cn2nnnc2C(c2cccs2)N2CCN(c3ccccc3)CC2)cc1 (stereo not given)	5	-3	-15	-5
OC(COc1ccccc1Cl)CN1CCN(CC(O)COc2ccccc2Cl)CC1 (stereo not given)	-2	0	-6	3
COc1ccc2c(c1)c(C(=O)N/N=C/c1ccc(Br)cc1)c(C)n2C	·	3	-2	2
COc1ccc(CNC(=O)CSc2nnc(-c3ccc(NC(C)=O)cc3)n2C)cc1	-11	3	4	3
O=C(CCN1CCOCC1)Nc1ccc(F)cc1	3	-1	0	-6
Cn1c(O)c(/C=N/Nc2ccccc2)c(=O)n(C)c1=O	100*	1	0	-1
O=S(=O)(c1ccc(Cl)cc1)N1CCN=C1SCc1cccnc1	97*	-3	6	-1
CCN1Cc2nnn(Cc3ccccc3)c2-c2cc(N3CCCC3)ccc2S1(=O)=O	·	·	-15	-23
Nc1nc(-c2c[nH]c3ccccc23)cs1	87*	2	3	-2
Cc1ccc(NC(=S)NNC(=O)c2c([N+](=O)[O-])c(C)nn2C)cc1	12	-1	5	-1
O=C(NC1CCCCC1)C1CCN(S(=O)(=O)c2cccc3cccnc23)CC1	-23	4	-8	-6
CS(=O)(=O)N1CCc2cc(C(=O)Nc3ccc(O)cc3)ccc21	99*	3	2	-4
SMILES	ALR H2O2 inh	HDAC3 inh	GC-B act	NPR1 activator
COc1ccc(C=C(C#N)C(=O)c2ccccc2)cc1	·	·	7	6
C=CC[C@H](CC(=O)NCCO)C(=O)NCCOC(=O)[C@@H](CC=C)Cc1ccc(F)cc1	1	-2	2	2
CC(=O)c1c(NCc2ccccc2)nc(=O)n(-c2ccccc2)c1C	0	7	3	2
CC(=O)Nc1ccc(SCC(=O)c2cc(C)n(-c3ccccc3)c2C)cc1	99*	-9	4	-2
Cc1ccc(CN2CCSc3ccc(C(=O)NCCCN4CCN(C)CC4)cc32)cc1	98*	-89	-2	2
COc1ccc(/C=C/C(=O)NC(=S)NNC(=O)c2c(-c3ccccc3)noc2C)cc1	-2	7	6	3
